The sample as a whole holds a higher share of the strongest signals than the screen did.
Legend:
Experiment in all cases: glycan array binding signal (z-score within array); higher = stronger binding
Conditions in all cases: glycan notation: IUPAC condensed, linker removed
[1] = target: Fuc(a1-2)Gal(b1-3)GalNAc(b1-3)Gal(a1-4)Gal(b1-4)Glc
In short: (§1)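 Columns mapping to the same glycan were averaged after glycan names were converted to IUPAC-condensed notation. The data come from 3228 arrays in the Consortium for Functional Glycomics database, limited to those with an available protein sequence. Binding is reported as a within-array Z-score averaged across arrays of one protein sequence and across linkers.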

[2] = target: Fuc(a1-2)Gal(b1-3)GlcNAc(b1-3)Gal(b1-4)Glc
In short: as §1

Fuc(a1-2)Gal(b1-4)GlcNAc = target: Fuc(a1-2)Gal(b1-4)GlcNAc
In short: as §1

[3] = target: Fuc(a1-2)Gal(b1-4)GlcNAc(b1-6)GalNAc
In short: as §1

[4] = target: Fuc(a1-2)Gal(b1-4)[Fuc(a1-3)]GlcNAc(b1-2)Man(a1-3)[Fuc(a1-2)Gal(b1-4)[Fuc(a1-3)]GlcNAc(b1-2)Man(a1-6)]Man(b1-4)GlcNAc(b1-4)GlcNAc
In short: as §1

[5] = target: Fuc(a1-2)Gal6S(b1-3)GlcNAc6S
In short: as §1

[6] = target: Fuc(a1-2)[GalNAc(a1-3)]Gal(b1-3)GlcNAc
In short: as §1

[7] = target: Fuc(a1-2)[GalNAc(a1-3)]Gal(b1-3)GlcNAc(b1-6)GalNAc
In short: as §1

[8] = target: Fuc(a1-2)[GalNAc(a1-3)]Gal(b1-4)[Fuc(a1-3)]GlcNAc(b1-3)GalNAc
In short: as §1

Gal(a1-3)Gal(b1-3)GlcNAc = target: Gal(a1-3)Gal(b1-3)GlcNAc
In short: as §1

[9] = target: Gal(b1-3)[GlcNAc(b1-6)]GalNAc
In short: as §1

[10] = target: Gal(b1-4)GlcNAc(a1-6)Gal(b1-4)GlcNAc
In short: as §1

[11] = target: Gal(b1-4)GlcNAc(b1-2)Man(a1-3)[Man(a1-6)]Man(b1-4)GlcNAc(b1-4)GlcNAc
In short: as §1

[12] = target: Gal(b1-4)GlcNAc(b1-2)[Gal(b1-4)GlcNAc(b1-6)]Man(a1-6)[GlcNAc(b1-4)][Gal(b1-4)GlcNAc(b1-2)Man(a1-3)]Man(b1-4)GlcNAc(b1-4)GlcNAc
In short: as §1

[13] = target: Gal(b1-4)GlcNAc(b1-3)Gal(b1-3)GalNAc
In short: as §1

[14] = target: Gal(b1-4)GlcNAc(b1-3)Gal(b1-4)GlcNAc(b1-3)Gal(b1-4)GlcNAc(b1-3)Gal(b1-4)GlcNAc(b1-3)Gal(b1-4)GlcNAc(b1-2)Man(a1-3)[Gal(b1-4)GlcNAc(b1-3)Gal(b1-4)GlcNAc(b1-3)Gal(b1-4)GlcNAc(b1-3)Gal(b1-4)GlcNAc(b1-3)Gal(b1-4)GlcNAc(b1-2)Man(a1-6)]Man(b1-4)GlcNAc(b1-4)GlcNAc
In short: as §1

[15] = target: Gal(b1-4)GlcNAc(b1-3)Gal(b1-4)[Fuc(a1-3)GlcNAc(b1-6)]Gal(b1-4)Glc
In short: as §1

[16] = target: Gal(b1-4)GlcNAc(b1-3)[Gal(b1-4)GlcNAc(b1-6)]GalNAc
In short: as §1

Gal(b1-4)GlcNAc6P = target: Gal(b1-4)GlcNAc6P
In short: as §1

Gal6S(b1-3)GlcNAc6S = target: Gal6S(b1-3)GlcNAc6S
In short: as §1

Gal6S(b1-4)GlcNAc6S = target: Gal6S(b1-4)GlcNAc6S
In short: as §1

GalNAc(b1-4)Gal(b1-4)Glc = target: GalNAc(b1-4)Gal(b1-4)Glc
In short: as §1

GalNAc3S(b1-4)GlcNAc3S = target: GalNAc3S(b1-4)GlcNAc3S
In short: as §1

[17] = target: GlcNAc(b1-3)Gal(b1-4)GlcNAc(b1-3)Gal(b1-4)GlcNAc(b1-3)Gal(b1-4)GlcNAc(b1-2)Man(a1-3)[GlcNAc(b1-3)Gal(b1-4)GlcNAc(b1-3)Gal(b1-4)GlcNAc(b1-3)Gal(b1-4)GlcNAc(b1-2)Man(a1-6)]Man(b1-4)GlcNAc(b1-4)GlcNAc
In short: as §1

[18] = target: GlcNAc(b1-3)[GlcNAc(b1-6)]Gal(b1-4)GlcNAc
In short: as §1

Neu5Ac(a2-3)Gal = target: Neu5Ac(a2-3)Gal
In short: as §1

[19] = target: Neu5Ac(a2-3)Gal(b1-4)GlcNAc(b1-6)[Neu5Ac(a2-3)Gal(b1-3)]GalNAc
In short: as §1

[20] = target: Neu5Ac(a2-3)Gal(b1-4)GlcNAc6S
In short: as §1

[21] = target: Neu5Ac(a2-3)Gal6S(b1-4)GlcNAc
In short: as §1

[22] = target: Neu5Ac(a2-3)[Neu5Ac(a2-6)]GalNAc
In short: as §1

[23] = target: Neu5Ac(a2-6)Gal(b1-4)GlcNAc(b1-2)Man(a1-3)[Gal(b1-4)GlcNAc(b1-2)Man(a1-6)]Man(b1-4)GlcNAc(b1-4)GlcNAc
In short: as §1

[24] = target: Neu5Ac(a2-6)Gal(b1-4)GlcNAc(b1-3)Gal(b1-4)GlcNAc(b1-3)GalNAc
In short: as §1

[25] = target: Neu5Ac(a2-6)GalNAc(b1-4)GlcNAc6S
In short: as §1

Neu5Ac(a2-8)Neu5Ac = target: Neu5Ac(a2-8)Neu5Ac
In short: as §1

[26] = target: Neu5Ac(a2-8)Neu5Ac(a2-3)[Gal(b1-3)GalNAc(b1-4)]Gal(b1-4)Glc
In short: as §1

[27] = target: Neu5Gc(a2-3)Gal(b1-3)GlcNAc
In short: as §1

Neu5Gc(a2-6)GalNAc = target: Neu5Gc(a2-6)GalNAc
In short: as §1

[28] = target: Neu5Gc(b2-6)Gal(b1-4)GlcNAc
In short: as §1

B1: Siglec-7-SA-PE-180 (Homo sapiens), Q9Y286 (protein)
chain: MLLLLLLPLLWGRERVEGQKSNRKDYSLTMQSSVTVQEGMCVHVRCSFSYPVDSQTDSDPVHGYWFRAGNDISWKAPVATNNPAWAVQEETRDRFHLLGDPQTKNCTLSIRDARMSDAGRYFFRMEKGNIKWNYKYDQLSVNVTALTHRPNILIPGTLESGCFQNLTCSVPWACEQGTPPMISWMGTSVSPLHPSTTRSSVLTLIPQPQHHGTSLTCQVTLPGAGVTTNRTIQLNVSYPPQNLTVTVFQGEGTASTALGNSSSLSVLEGQSLRLVCAVDSNPPARLSWTWRSLTLYPSQPSNPLVLELQVHLGDEGEFTCRAQNSLGSQHVSLNLSLQQEYTGKMRPVSGVLLGAVGGAGATALVFLSFCVIFIVVRSCRKKSARPAADVGDIGMKDANTIRGSASQGNLTESWADDNPRHHGLAAHSSGEEREIQYAPLSFHKGEPQDLSGQEATNNEYSEIKIPK
- glycan array binding signal (z-score) [1]: -0.254
- glycan array binding signal (z-score) [2]: -0.174
- glycan array binding signal (z-score) (Fuc(a1-2)Gal(b1-4)GlcNAc): -0.302
- glycan array binding signal (z-score) [3]: -0.066
- glycan array binding signal (z-score) [4]: -0.133
- glycan array binding signal (z-score) [5]: 2.66
- glycan array binding signal (z-score) [6]: -0.313
- glycan array binding signal (z-score) [7]: -0.099
- glycan array binding signal (z-score) [8]: 10.7
- glycan array binding signal (z-score) (Gal(a1-3)Gal(b1-3)GlcNAc): -0.363
- glycan array binding signal (z-score) [9]: -0.225
- glycan array binding signal (z-score) [10]: -0.267
- glycan array binding signal (z-score) [11]: 0.048
- glycan array binding signal (z-score) [12]: -0.412
- glycan array binding signal (z-score) [13]: -0.464
- glycan array binding signal (z-score) [14]: -0.144
- glycan array binding signal (z-score) [15]: -0.383
- glycan array binding signal (z-score) [16]: -0.453
- glycan array binding signal (z-score) (Gal(b1-4)GlcNAc6P): 0.085
- glycan array binding signal (z-score) (Gal6S(b1-3)GlcNAc6S): 2.28
- glycan array binding signal (z-score) (Gal6S(b1-4)GlcNAc6S): 2.43
- glycan array binding signal (z-score) (GalNAc(b1-4)Gal(b1-4)Glc): 0.174
- glycan array binding signal (z-score) (GalNAc3S(b1-4)GlcNAc3S): 2.05
- glycan array binding signal (z-score) [17]: 0.059
- glycan array binding signal (z-score) [18]: -0.346
- glycan array binding signal (z-score) (Neu5Ac(a2-3)Gal): 2.25
- glycan array binding signal (z-score) [19]: -0.035
- glycan array binding signal (z-score) [20]: 4.5
- glycan array binding signal (z-score) [21]: 2.67
- glycan array binding signal (z-score) [22]: 3.03
- glycan array binding signal (z-score) [23]: -0.303
- glycan array binding signal (z-score) [24]: -0.587
- glycan array binding signal (z-score) [25]: 0.866
- glycan array binding signal (z-score) (Neu5Ac(a2-8)Neu5Ac): 2.11
- glycan array binding signal (z-score) [26]: -0.067
- glycan array binding signal (z-score) [27]: -0.155
- glycan array binding signal (z-score) (Neu5Gc(a2-6)GalNAc): 2.26
- glycan array binding signal (z-score) [28]: -0.05

Reference: the supplement of paper PMC8728848
